The source of these data is the supplement of paper PMC9135407.

For the assay, the system named is primary human hepatic stellate cells (donor 1). Put plainly: scaled lipid accumulation score (0 = DMSO-like, 1 = nortriptyline-like); higher = stronger HSC inactivation (lipid re-accumulation), active = hit call of the paper. Particulars: 48 h.
The mark [1] stands for this setting: library stock concentration: 10 mM.
[2] abbreviates: library stock concentration: 1 mM.
[3] abbreviates: library stock concentration: 80 uM.
Setting [4] is: library stock concentration: 400 uM.
Where [5] appears, read: library stock concentration: 2 mM.
[6] abbreviates: library stock concentration: 3.33 mM.

Several values for one entry are separate records, joined by “and”; a condition that tells them apart may be missing. Identical values can stand only once. Counter-ions that a name gives are not always drawn. Hit rate of the full screen: of about 5,800 compounds, about 620 (11%) showed activity. The full list was thinned out, with actives kept by preference. Unmarked numbers belong to inactive results.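 How the source made its calls: active = score above a cut-off or among the top three wells of a plate; in these data no inactive exceeds 0.85.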

As for `COc1ccc(CCN(C)CCCOc2ccc(S(=O)(=O)c3c(C(C)C)c4ccccc4n3C)cc2)cc1OC`, the “scaled lipid accumulation score” value under setting [1] is 0.445.
With `CC(C)CC[C@@H](O)[C@@H](C)[C@H]1CC[C@H]2[C@@H]3CC=C4C[C@@H](O)CC[C@]4(C)[C@H]3CC[C@]12C` [22(R)-hydroxy Cholesterol], the “scaled lipid accumulation score” value under setting [2] was 0.045.
The same measure, in the same setting: for `O=C1C[C@@H]2[C@@H](/C=C/[C@@H](O)COc3cccc(C(F)(F)F)c3)[C@H](O)C[C@@H]2O1` [Fluprostenol Lactone Diol] the value was 0.003.
Regarding `CC1=C(C(=O)Nc2cc3cn[nH]c3cc2F)C(c2ccc(C(F)(F)F)cc2)CC(=O)N1` (stereo not given), the “scaled lipid accumulation score” value by setting is: under setting [3], 0.022; under setting [4], ≤ 0 and ≤ -0.005; under setting [5], 0.014 and ≤ -0.005; under setting [6], not above 0; under setting [1], ≤ 0 and 0.096 and 0.308.
In the case of `C/C=C1\NC(=O)[C@H]2CSSCC/C=C/[C@H](CC(=O)N[C@H](C(C)C)C(=O)N2)OC(=O)[C@H](C(C)C)NC1=O` [Romidepsin (FK228, Depsipeptide)], the “scaled lipid accumulation score” value reads like this: under setting [6], 0.521; under setting [1], 0.472.
Turning to `C=CC(=O)Nc1cc(-n2c(=O)ccc3cnc4ccc(-c5ccc(NS(C)(=O)=O)cc5)cc4c32)ccc1C`, the “scaled lipid accumulation score” value is, setting by setting: under setting [3], not above -0.001; under setting [4], not above -0.001; under setting [5], 0.003; under setting [1], 0.06.
As to `C=CC(=O)N1CCc2ccc(-n3c(=O)ccc4cnc5ccc(-c6cnn(C)c6)cc5c43)cc21`, the “scaled lipid accumulation score” value under setting [1] is 1.19 (active).
As for `C=CC(=O)Nc1cc(-n2c(=O)ccc3cnc4ccc(-c5cn[nH]c5)cc4c32)ccc1C`, the “scaled lipid accumulation score” value under setting [3] is not above 0, the “scaled lipid accumulation score” value under setting [4] was not above 0, the “scaled lipid accumulation score” value under setting [5] was 0.082 and the “scaled lipid accumulation score” value under setting [1] was 0.662.
Regarding `CCCCC(CC)CN=C(N)N=C(N)NCCCCCCNC(N)=NC(N)=NCC(CC)CCCC` (stereo not given) [Alexidine hydrochloride], the “scaled lipid accumulation score” value under setting [1] is not above -0.027.
With `CCCCCC1OC(O)CC1SC[C@H](NC(C)=O)C(=O)O` (stereo not given in full) [4-hydroxy Nonenal Mercapturic Acid], the “scaled lipid accumulation score” value under setting [2] is not above 0.
In the case of `Nc1c(CC(=O)O)cccc1C(=O)c1ccccc1` [Amfenac Sodium Monohydrate], the “scaled lipid accumulation score” value reads like this: under setting [6], not above 0; under setting [1], 0.019.
Turning to `NC1(C(=O)N[C@@H](CCO)c2ccc(Cl)cc2)CCN(c2ncnc3[nH]ccc23)CC1`, the “scaled lipid accumulation score” value is 0.053 under setting [3]; 0.049 under setting [4]; 0.038 under setting [5]; not above -0.009 under setting [6]; ≤ 0 and 0.178 under setting [1].
For the molecule `NC1(Cc2ccc(Cl)cc2)CCN(c2ncnc3[nH]ccc23)CC1` [listing 1 of 2 here], the “scaled lipid accumulation score” value under setting [1] was 1.09 (active).
On to `NC1(Cc2ccc(Cl)cc2)CCN(c2ncnc3[nH]ccc23)CC1` [listing 2 of 2 here], for which the “scaled lipid accumulation score” value under setting [6] was 0.47.
With `OCCNCCCOc1cccc(Cl)c1Cl` [2,3-DCPE (hydrochloride)], under setting [2], the “scaled lipid accumulation score” value is 0.049.
Still for that read-out and setting: for `O=C(c1cccs1)c1ccc(OCCCO)c(Cl)c1Cl` [homo-Tienilic Alcohol] the value was 0.02.
For the molecule `Cl.OCCNCCCOc1cccc(Cl)c1Cl` [2,3-DCPE hydrochloride], the “scaled lipid accumulation score” value under setting [1] was 1.14 (active).
`O=Cc1cccc2[nH]ccc12` [4-formyl Indole]: the “scaled lipid accumulation score” value under setting [2] is not above 0.
As to `CC(C)(C)Cn1c(N)nc2ccc(-c3[nH]c(C(C)(C)C)nc3-c3ccc(F)cc3)nc21`, the “scaled lipid accumulation score” value runs as follows: under setting [6], 0.034; under setting [1], 0.268.
On to `CC(C)(C)Cn1c(N)nc2ccc(-c3[nH]c(C(C)(C)C)nc3-c3ccc(F)cc3)nc21` [Ralimetinib], for which the “scaled lipid accumulation score” value is 0.033 under setting [3], 0.086 under setting [4], 0.076 under setting [5] and 0.481 under setting [1].
As to `O=C(O)CCC/C=C\C[C@H]1[C@@H](O)CC(=O)[C@@H]1/C=C/[C@@H](O)COc1cccc(C(F)(F)F)c1` [11-keto Fluprostenol], the “scaled lipid accumulation score” value under setting [2] was not above 0.
Turning to `CN(C)C/C=C(/c1ccc(Br)cc1)c1cccnc1` [Zimelidine dihydrochloride monohydrate], the “scaled lipid accumulation score” value was 0.454.
As to `CCN(CC)C(=O)c1cccnc1`, under setting [1], the “scaled lipid accumulation score” value was 0.073.
As for `CN(C)C/C=C(/c1ccc(Br)cc1)c1cccnc1` [Zimelidine dihydrochloride], the “scaled lipid accumulation score” value (library stock concentration: 5.1 mM) is 0.434 and the “scaled lipid accumulation score” value under setting [1] is 0.178.
For the molecule `CN(C)C/C=C(/c1ccc(Br)cc1)c1cccnc1.Cl.Cl` [Zimelidine dihydrochloride], the “scaled lipid accumulation score” value under setting [1] is 0.893 (active).
In the case of `CC(=O)OCOC(c1cc([N+](=O)[O-])ccc1Oc1ccc(Br)cc1)P(=O)(OCOC(C)=O)OCOC(C)=O` (stereo not given), the “scaled lipid accumulation score” value (library stock concentration: 8.1 mM) was 0.887 (active).
Take `CS(=O)(=O)Nc1ccc([N+](=O)[O-])cc1Oc1ccccc1` [Nimesulide]: the “scaled lipid accumulation score” value was 0.061. Moreover, the “scaled lipid accumulation score” value under setting [2] is not above 0. Further, under setting [6], the “scaled lipid accumulation score” value was not above 0. Also, the “scaled lipid accumulation score” value (library stock concentration: 16.2 mM) was 0.012.
As to `CC(=O)OCOC(c1ccc2ccccc2c1)P(=O)(OCOC(C)=O)OCOC(C)=O` (stereo not given), the “scaled lipid accumulation score” value (library stock concentration: 11 mM) was 0.031.
As for `Cn1cc(C(F)(F)F)nc1-c1ccc(OCC(O)CNCCOc2ccc(O)c(C(N)=O)c2)cc1` (stereo not given), under setting [1], the “scaled lipid accumulation score” value is 0.731.
The same measure, in the same setting: for `COc1cc2ncnc(Sc3nnc(C)s3)c2cc1OC` [listing 1 of 2 here] the value was 0.919 (active).
As for `COc1cc2ncnc(Nc3cc(Br)c(O)c(Br)c3)c2cc1OC`, the “scaled lipid accumulation score” value is not above 0 under setting [3], not above 0 under setting [4], not above 0 under setting [5] and 0.04 under setting [1].
Regarding `COc1cc2ncnc(Sc3nnc(C)s3)c2cc1OC` [listing 2 of 2 here], the “scaled lipid accumulation score” value under setting [6] is not above -0.009.
Turning to `C=CC(=O)Nc1cc(NC(=O)c2ccc(C)c(NC(=O)c3ccno3)c2)cc(C(F)(F)F)c1`, the “scaled lipid accumulation score” value is not above 0 under setting [3], not above 0 under setting [4], not above 0 under setting [5] and 0.311 under setting [1].
In the case of `Nc1ccc(-c2cccc3c(=O)cc(N4CCOCC4)oc23)cc1`, under setting [1], the “scaled lipid accumulation score” value was not above -0.001.
Turning to `Nc1ncnc2nc(-c3ccc(N4CCOCC4)nc3)cc(-c3cccc(Br)c3)c12` [listing 1 of 2 here], the “scaled lipid accumulation score” value under setting [3] was not above -0.001, the “scaled lipid accumulation score” value under setting [4] is 0.008 and the “scaled lipid accumulation score” value under setting [5] was not above -0.001.
Take `Nc1ncnc2nc(-c3ccc(N4CCOCC4)nc3)cc(-c3cccc(Br)c3)c12` [listing 2 of 2 here]: the “scaled lipid accumulation score” value under setting [1] was 0.982 (active).
On the same count and under the same terms, for `Nc1ncnc2nc(-c3ccc(N4CCOCC4)nc3)cc(-c3cccc(Br)c3)c12` [ABT 702 dihydrochloride] the value was 0.275.
Still for that read-out and setting: for `O=C(CCBr)N1CCN(C(=O)CCBr)CC1` [Pipobroman] the value was not above -0.027.
For `S=C=Nc1cccc(NC(=S)NCCCCNC(=S)Nc2cccc(N=C=S)c2)c1`, the “scaled lipid accumulation score” value runs as follows: under setting [6], 0.004; under setting [1], 0.023.
In the case of `CCNC(=O)c1noc(-c2cc(C(C)C)c(O)cc2O)c1-c1ccc(CN2CCOCC2)cc1` [listing 1 of 2 here], the “scaled lipid accumulation score” value is, setting by setting: under setting [3], 0.702; under setting [4], 0.802; under setting [5], 0.808; under setting [1], 0.831 and 0.776.
`CCNC(=O)c1noc(-c2cc(Cl)c(O)cc2O)c1-c1ccc(OC)cc1`: the “scaled lipid accumulation score” value is 0.783 under setting [6] and 0.741 under setting [1].
In the case of `CCNC(=O)c1noc(-c2cc(C(C)C)c(O)cc2O)c1-c1ccc(CN2CCOCC2)cc1` [listing 2 of 2 here], the “scaled lipid accumulation score” value under setting [6] was 0.91 (active).
Consider `CN(C)CC(=O)Nc1ccc2[nH]c(=O)c3ccccc3c2c1`, for which the “scaled lipid accumulation score” value runs as follows: under setting [6], ≤ 0 and ≤ -0.009; under setting [1], 0.59 and 0.025.
`CN(C)[C@@H]1CCc2[nH]c3ccc(NC(=O)c4ccc(F)cc4)cc3c2C1.Cl`: the “scaled lipid accumulation score” value under setting [1] is 1.37 (active).
Turning to `CN(C1CCc2c(c3ccccc3n2CC(=O)O)C1)S(=O)(=O)c1ccc(F)cc1` (stereo not given), the “scaled lipid accumulation score” value under setting [2] was 0.083.
As to `CCCCCCCCCCCCCCCC(O)C(N)CO` (racemic) [DL-Dihydrosphingosine], the “scaled lipid accumulation score” value under setting [2] is not above -0.021.
Turning to `NC(=O)c1cnc(N[C@@H]2CCCC[C@@H]2N)nc1Nc1cccc(-n2nccn2)c1`, the “scaled lipid accumulation score” value was not above 0 under setting [3]; 0.015 under setting [4]; 0.218 under setting [5]; 0.214 under setting [6]; 0.215 and 0.449 under setting [1].
Consider `Cc1cc(O)cc(C)c1Cl` [Chloroxylenol], for which the “scaled lipid accumulation score” value under setting [1] was not above 0.
`C[C@H]1c2cccc(O)c2C(O)=C2C(=O)[C@]3(O)C(O)=C(C(N)=O)C(=O)[C@@H](N(C)C)[C@@H]3[C@@H](O)[C@@H]21` [Doxycycline Hyclate]: the “scaled lipid accumulation score” value by setting is: under setting [6], not above 0; under setting [1], not above -0.001.
For `CC(C)OC(=O)CCC/C=C\C[C@@H]1[C@@H](/C=C/[C@@H](O)CCc2ccccc2)[C@H](O)C[C@@H]1O` [17-phenyl trinor Prostaglandin F2.alpha. isopropyl ester], the “scaled lipid accumulation score” value under setting [2] is not above 0.
As to `CC(C)Nc1ncccn1`, the “scaled lipid accumulation score” value under setting [1] is not above 0.
`C(=C\c1ccccc1)/CN1CCN(C(c2ccccc2)c2ccccc2)CC1` [Cinnarazine]: the “scaled lipid accumulation score” value is 0.328 (library stock concentration: 5.4 mM) and 0.423 under setting [1].
Consider `COc1ccc(-c2cc(C(F)F)nn2-c2ccc(S(N)(=O)=O)cc2)cc1F` [Deracoxib], for which the “scaled lipid accumulation score” value (library stock concentration: 5 mM) is not above 0.
As for `CCCCC/C=C\C/C=C\C/C=C\CCCCC(=O)OC` [.gamma.-Linolenic Acid methyl ester], the “scaled lipid accumulation score” value under setting [2] is not above 0.
Same read-out and setting: for `O=C(O)CCCCCC[C@@H]1[C@@H](CC[C@@H](O)CCc2cccc(C(F)(F)F)c2)[C@H](O)C[C@@H]1O` the value was not above 0; for `CCCCC(C)(C)[C@H](O)/C=C/[C@H]1[C@H](O)CC(=O)[C@@H]1CC(=O)CCCCC(=O)O` [16,16-dimethyl-6-keto Prostaglandin E1], not above 0.
With `CC[C@]1(O)C[C@H]2CN(CCc3c([nH]c4ccccc34)[C@@](C(=O)OC)(c3cc4c(cc3OC)N(C=O)[C@H]3[C@@](O)(C(=O)OC)[C@H](OC(C)=O)[C@]5(CC)C=CCN6CC[C@]43[C@@H]65)C2)C1` [Vincristine], the “scaled lipid accumulation score” value is 0.004 under setting [6] and 0.512 under setting [1].
For `CCC1(O)CC2CN(CCc3c([nH]c4ccccc34)[C@@](C(=O)OC)(c3cc4c(cc3OC)N(C=O)C3[C@]45CCN4CC=C[C@@](CC)([C@@H](OC(C)=O)[C@]3(O)C(=O)OC)[C@H]45)C2)C1.O=S(=O)(O)O` (stereo not given in full) [Vincristine sulfate], under setting [1], the “scaled lipid accumulation score” value is 0.897 (active).
Still for that read-out and setting: for `CC[C@]1(O)C[C@H]2CN(CCc3c([nH]c4ccccc34)[C@@](C(=O)OC)(c3cc4c(cc3OC)N(C=O)[C@H]3[C@@](O)(C(=O)OC)[C@H](OC(C)=O)[C@]5(CC)C=CCN6CC[C@]43[C@@H]65)C2)C1.O=S(=O)(O)O` [Vincristine sulfate] the value was 1.36 (active); for `CC[C@]1(O)C[C@@H]2CN(CCc3c([nH]c4ccccc34)[C@@](C(=O)OC)(c3cc4c(cc3OC)N(C=O)[C@H]3[C@@](O)(C(=O)OC)[C@H](OC(C)=O)[C@]5(CC)C=CCN6CC[C@]43[C@@H]65)C2)C1.O=S(=O)(O)O`, 1.47 (active).
